Pf apPOL block: Pf-apPOL DNA polymerase inhibition. Recombinant Pf-apPOL, molecular beacon fluorescence, 1.5 h. inhibition, % at 10 µM. 0.25% of 210,000 active. AID 1794808
mHTT-CaM PPI inh: disrupts binding of mutant huntingtin to calmodulin; AlphaScreen His-mHTT/GST-CaM binding, luminescence; P42858; 3.6% of 190,000 active; inhibition, % at 15 µM;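 further: 0% = both proteins with DMSO and 100% = one protein alone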
Numbers without * were called inactive; i = inactive; / = no result shown; + = active, no number; ! = not confirmed by another sample. Rows were chosen to be rich in hits. Some 3.5% of all compounds tested hit in one or more screens of this group. No stated cut-off is given here; in the data, active means inhibition above about 50%; inactive means the rest.

SMILES	Pf apPOL block	mHTT-CaM PPI inh
COc1cc(/C=C2\SC(=O)N(CNc3ccccc3F)C2=O)cc(OC)c1OC	-5.9	1.0
O=C(Nc1nc2n(n1)C(c1ccccc1)C=C(c1ccc(Cl)cc1)N2)c1ccco1 (centres undefined)	0.5	49.0
CCC1CCCCN1C(=O)c1c(C)oc2ccn(Cc3ccccc3F)c(=O)c12 (centres undefined)	1.6	67.7*
Cc1ccc(-n2ccnc(NC(=O)c3ccccn3)c2=O)cc1C	-15.6	88.9*
CCn1ccc2oc(C)c(C(=O)N3CCN(c4ccccc4Cl)CC3)c2c1=O	0.2	77.1*
O=C(Nc1cc(-c2cccs2)nn1CCO)C1c2ccccc2Oc2ccccc21	-4.1	57.8*
C#CC(C=CC)OC(=O)c1ccccc1C(=O)O (centres undefined)	53.3*	/
O=C1N/C(=C\c2ccc(N3CCCC3)cc2)C(=O)N1Cc1ccccc1Cl	87.7*	13.0
COc1cc(OC)c(OC)cc1C=C1Oc2cc(OCC(=O)OC(C)(C)C)ccc2C1=O	-3.6	-35.8
CSc1nc2ccccc2n1CC(=O)Nc1ccc(F)cc1	-0.9	-0.8
CC1=C(C#N)C(=O)N(CC(C)O)C(=O)/C1=C\c1ccc(-c2ccc(Cl)cc2)o1 (centres undefined)	-13.4	22.0
CCOC(=O)NC(=S)c1ccc(OC)cc1	3.0	/
Oc1ccc(C=Nc2ccc(-c3ccccc3)cc2)cc1	-20.0	5.0
CCOC(=O)c1[nH]c(C)c(S(=O)(=O)NC2CCCCNC2=O)c1C (centres undefined)	-4.1	/
CC(C)c1ccc(/C=C2\C(=O)Nc3ccc(Br)cc32)cc1	-0.1	19.0
O=C(c1ccc(Cl)cc1)N1CCCC2(CC(c3cccc(Cl)c3)=CO2)C1 (centres undefined)	-2.3	-8.8
CC(C)Cn1c(=O)c(N2CCN(C(=O)c3ccccc3Cl)CC2)nc2ccncc21	-3.4	-0.8
N#Cc1c(N2C(=O)C3C4C=CC(CC4)C3C2=O)sc2c1CCCC2 (centres undefined)	33.5	-3.0
CC1(C(=O)N2CCN(c3ccccc3F)CC2)Oc2cccnc2NC1=O (centres undefined)	9.8	7.5
CCCCC(C(=O)O)N1C(=O)C(=Cc2cc(OC)c(OC)c(OC)c2)SC1=S (centres undefined)	-63.7	54.9*
CCC(CO)N=Cc1c(O)n(-c2c(Cl)cccc2Cl)c2ccccc12 (centres undefined)	-1.3	83.0*
CC(=O)Nc1ccc(N2C(=O)/C(=C/c3ccc(Cl)cc3)C=C2c2ccccc2)cc1	-1.0	31.0
CC[C@@H]1C(c2cccc(C)c2)=NN(c2ccccc2)[C@H]1C(=O)N1CCOC1=O	-3.8	-21.6
Oc1ccc(C=Nc2c(-c3ccco3)nc3ccc(Cl)cn23)cc1	-0.2	52.0*
CC[C@H]1C(c2ccc(F)cc2)=NN(c2ccccc2)[C@@H]1CO	-5.7	-58.5
SMILES	Pf apPOL block	mHTT-CaM PPI inh
CCCn1c(N2CCCC(C(=O)NC3CC3)C2)nc2ccccc21 (centres undefined)	-10.2	1.0
COc1ccc(NCc2ccc(OC)c(OC)c2)cc1	10.2	11.1
CC(C)CC(C(=O)N1CCOCC1)N1C(=O)C2C3c4ccccc4C(c4ccccc43)C2C1=O (centres undefined)	-9.8	54.8*
Cn1ccnc1SCC(=O)c1ccc(I)cc1	-0.7	5.3
Brc1cccc(CN2CCc3nc(N4CCCC4)ncc3C2)c1	7.2	100.3*
Cc1nc(-c2nnc(NC(=O)Cc3ccc4c(c3)OCO4)o2)cs1	6.5	42.7
O=C(Nc1cccc2ccc(-n3ccnc3)nc12)c1ccccc1Cl	1.3	61.8*
Clc1cccc(-c2cn3ccccc3n2)c1	-0.5	3.5
CCN1C(=O)C(C)(C(=O)Nc2ccc(C(=O)OC)cc2)Oc2cccnc21 (centres undefined)	-2.8	-2.6
CN(C)/C=C/c1c(C=O)c2cc([N+](=O)[O-])ccc2n1C	-7.3	99.8*
CC(C)C[C@@H](CO)N(Cc1ccccc1)S(=O)(=O)N(Cc1ccccc1)[C@@H](CO)CC(C)C	-2.7	99.9*
COc1cc(-c2nc3cc(C(C)(C)C)ccc3o2)ccc1O	1.9	55.7*
CN(C)c1ccc(/C=N/NC(=S)N/N=C/c2ccc(N(C)C)cc2)cc1	/	+
COC(=O)c1ccc(OCC2c3cc(OC)c(OC)cc3CCN2C(=O)c2cc(OC)cc(OC)c2)cc1 (centres undefined)	-2.3	-2.6
COc1ccccc1C(NC(=O)C(C)C)c1ccc2cccnc2c1O (centres undefined)	-1.0	99.0*
Cc1cccc(-n2c(CN3CCN(C(=O)Nc4ccccc4C)CC3)nc3cccnc32)c1	-1.0	13.0
Cc1nc2cc(-c3noc(Cc4ccccc4C)n3)ccc2o1	-0.5	-15.8
COc1ccc(Cc2nnc(NC(=O)c3ccc([N+](=O)[O-])cc3)s2)cc1	4.5	0.5
CC1=C(C(=O)Nc2cccc(C(F)(F)F)c2)C(c2ccccc2)C2=C(CCCC2=O)N1 (centres undefined)	-2.2	36.0
COc1ccc(OC)c(NC(=O)c2cc(S(=O)(=O)NCc3ccccc3)ccc2F)c1	-8.2	13.0
O=C1NC(c2ccc3c(c2)OCO3)Nc2sc3c(c21)CCCC3 (centres undefined)	-8.0	1.0
COc1ccc(Br)c(C2CC(=O)Nc3n[nH]c(C)c32)c1 (centres undefined)	-6.8	4.0
CC(=O)NC(c1ccc(C)cc1)c1ccc2cccnc2c1O (centres undefined)	-0.9	100.0*
O=C(Nc1nc2n(n1)C(c1ccccc1)C=C(c1ccccc1)N2)c1ccco1 (centres undefined)	-6.6	67.0*
CCOc1ccc(NC(=O)c2ccc(OC)c(OC)c2)cc1	-6.9	6.9
SMILES	Pf apPOL block	mHTT-CaM PPI inh
COC(=O)C1CN(Cc2ccccc2)CCS(=O)(=O)N1Cc1ccccc1 (centres undefined)	1.8	-6.2
COc1ccccc1-c1c(C)oc2c(CN3CCCCCC3)c(O)ccc2c1=O	6.1	2.5
O=C(Nc1ccc2c(c1)OCO2)C1CN(S(=O)(=O)C2CC2)CC12CCCCC2 (centres undefined)	0.8	72.9*
CC(C)CNC(=O)c1nnn(-c2ccccc2)c1-c1ccncc1	-1.0	-3.4
COc1ccc(-n2nc3c(c2NC(=O)/C=C/c2ccco2)CSC3)cc1	-9.2	77.0*
Cc1ccc(Cl)cc1NC(=O)Cn1[nH]c2c(cnc3ccc(F)cc32)c1=O	-2.1	21.1
Cc1cc(C)c(S(=O)(=O)N2CCCC2=O)c(C)c1	-12.0	-11.1
CCN1CCN(C(=O)Cn2ccsc2=NC(=O)c2ccccc2F)CC1	-4.8	2.5
Cc1cc(C)c(S(=O)(=O)N2CCCC2c2nc(-c3ccccc3C)no2)cc1C (centres undefined)	2.4	-39.9
COc1ccc(CNC(=O)CCC(=O)N2CC3CCCN3c3ccccc32)c(OC)c1 (centres undefined)	-3.7	36.3
CCN1CCN(c2ncc3c(n2)CCN(Cc2cc(OC)ccc2OC)C3)CC1	0.0	48.0
Cc1cccc(CNC(=O)c2nn(C)c3c2CN(C(=O)C2CC2)CC3)c1	-7.1	5.9
O=C(NCCC1=CCCCC1)c1ccncc1	1.9	-3.3
CC(C)=CC1C(CN)C1(C)C (centres undefined)	-5.1	96.0*
Cc1ccc(C(c2ccc(C)o2)c2cc([N+](=O)[O-])cc(Br)c2O)o1	-4.0	64.7*
Cc1nc2sccn2c(=O)c1NC(=O)c1ccc(F)cc1	2.3	-6.9
COc1ccc(CNS(=O)(=O)c2ccc(F)c(C(=O)Nc3cc(C)ccc3OC)c2)cc1	-2.4	20.0
CC(=O)Nc1cc(C(=O)N2CCN(c3cc(C)ccc3C)CC2)c2ccc(C)nc2c1	-15.8	100.0*
Cc1cc2c(c(=O)[nH]1)C(=O)O/C2=C/c1cn[nH]c1-c1cccs1	/	64.1*
COc1ccc(CCNC(=O)N(Cc2ccsc2)Cc2ccccn2)cc1	-15.0	-14.9
N#CC1=C(N)Oc2n[nH]c(-c3ccc(F)cc3)c2C1c1cccc(F)c1 (centres undefined)	-4.2	12.0
COc1ccc(Cl)cc1NC(=O)CSC1=C(C#N)C(c2ccco2)C(C(N)=O)=C(C)N1 (centres undefined)	-8.3	54.0*
COC(=O)c1cc(Nc2ccc3c(c2)OCO3)c2cccc(F)c2n1	-3.3	51.0*
COc1ccc(-c2[nH]nc3c2C2(C(=O)Nc4ccccc42)C(C#N)=C(N)O3)cc1OC (centres undefined)	-7.6	0.0
Cc1ccc2c(c1)N/C(=C(/C=C(\Cl)[N+](=O)[O-])[N+](=O)[O-])N2	-2.6	36.0
